Yp Topo-I inh = blocks Yersinia pestis topoisomerase I activity; Y. pestis Topo-I cleavage product accumulation, plate reader; activity, % at 10 µM; 360,000 tested, 0.064% active; in the data active = activity above about 50%, passing the limit was not always enough
RecA splice inh = inhibitors of M. tuberculosis RecA intein splicing; P9WHJ3; cell-free RecA intein splicing, fluorescence; inhibition, % (no concentration beside the values); 290,000 tested, 0.75% active; in the data active = inhibition above about 30%
FadD28 FP inh = blocks FadD28 binding to the bisubstrate probe; inhibition, % at 12.5 µM; 360,000 tested, 0.22% active; fluorescence polarization; in the data active = inhibition above about 8.5%, passing the limit was not always enough
UGM FP inh = inhibitors of M. tuberculosis UDP-galactopyranose mutase | 320,000 tested, 0.06% active | AID 504406 | P9WIQ1 | purified UGM, fluorescence polarization probe displacement | inhibition, % at 10 µM; in the data active = inhibition above about 10%, passing the limit was not always enough
Rv3671c protease = inhibitors of M. tuberculosis serine protease Rv3671c. inhibition, % at 5.96 µM. 320,000 tested, 0.048% active; in the data active = inhibition above about 38%;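 note: extracellular domain of Rv3671c used as enzyme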
Target sequence (P9WHR9 whole entry, looked up, the tested form may be a part): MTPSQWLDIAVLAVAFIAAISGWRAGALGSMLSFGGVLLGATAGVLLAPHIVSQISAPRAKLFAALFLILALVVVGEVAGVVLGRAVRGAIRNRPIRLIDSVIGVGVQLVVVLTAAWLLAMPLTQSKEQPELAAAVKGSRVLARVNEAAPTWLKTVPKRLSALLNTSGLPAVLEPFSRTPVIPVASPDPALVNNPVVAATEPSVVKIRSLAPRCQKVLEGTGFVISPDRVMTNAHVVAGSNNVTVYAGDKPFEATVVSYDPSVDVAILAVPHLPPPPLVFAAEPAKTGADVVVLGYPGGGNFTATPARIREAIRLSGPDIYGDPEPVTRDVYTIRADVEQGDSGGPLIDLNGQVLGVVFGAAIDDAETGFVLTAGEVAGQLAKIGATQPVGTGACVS
BioA inh = inhibitors of Mycobacterium tuberculosis BioA enzyme. 360,000 tested, 0.096% active. purified M. tuberculosis BioA enzyme, plate reader. inhibition, % at 9.99 µM; in the data active = inhibition above about 40%
GFP chromo cs = counter-screen GFP chromophore formation inhibition; shares compounds with RecA splice inh; cell-free GFP chromophore formation, fluorescence; 2,100 tested, 83% active; AID 434968; EC50, µM; call rule not given here
Hits are given with their value; 0 = inactive; - = not tested or not shown. A selection: hits, their analogues and other compounds. The true share with any hit is near 0.82%.

SMILES	Yp Topo-I inh	RecA splice inh	FadD28 FP inh	UGM FP inh	Rv3671c protease	BioA inh	GFP chromo cs
Cc1ccc2c(c1)c1c(n2CC(O)CN2CCCCCC2)CCCC1 (centres undefined)	0	44.2	0	0	0	0	0
OCCN1CCN(CCCN2c3ccccc3Sc3ccc(C(F)(F)F)cc32)CC1	0	0	0	0	0	0	-
COc1cccc(NC(=S)/C(=C(\[O-])c2ccc(OC(F)F)cc2)[n+]2ccccc2)c1	0	37	0	0	0	-	35
N=c1c2c(-c3ccccc3)c(-c3ccccc3)n(Cc3ccco3)c2ncn1Cc1ccco1	0	46.9	0	0	0	0	14.5
CCN(Cc1ccccc1)C(c1ccc(C)cc1)c1nnnn1C(C)(C)CC (centres undefined)	0	30	0	0	0	0	0
N#CC1=C(N)Oc2n[nH]c(-c3cccs3)c2C1c1cccnc1 (centres undefined)	0	69	0	0	0	0	0
C(=N\Nc1nc2ccccc2[nH]1)/c1ccccc1	0	0	0	0	0	0	-
Cc1ccc(C2C(C#N)=C(N)Oc3n[nH]c(-c4cccs4)c32)cc1 (centres undefined)	0	66	0	0	0	0	7.6
Cc1[nH]n(-c2ccccc2)c(=O)c1C(C[N+](=O)[O-])c1ccccc1Cl (centres undefined)	0	75.2	0	0	0	0	15.4
C[C@@H]1CN([C@H](C)CO)C(=O)c2cc(-c3ccc(C#N)cc3)cnc2O[C@H]1CN(C)C(=O)CC1CC1	-	-	-	-	-	0	-
O=S(=O)(c1ccccc1)c1ncc(C(F)(F)F)cc1Cl	0	63	0	-	-	0	25
C[C@H](CO)N1C[C@H](C)[C@@H](CN(C)Cc2ccccc2)Oc2ccc(NC(=O)NC3CCCCC3)cc2CC1=O	-	-	-	-	-	0	-
CCC(=O)N1CCN(c2nc(CC)nc3sc4c(c23)CCCC4)CC1	0	0	0	0	0	0	-
C[C@@H]1CN([C@H](C)CO)C(=O)c2cc(NC(=O)C3CC3)ccc2O[C@@H]1CN(C)S(=O)(=O)c1cn(C)cn1	-	-	-	-	-	0	-
C[C@@H]1CN([C@@H](C)CO)C(=O)Cc2cc(NC(=O)CCC(F)(F)F)ccc2O[C@H]1CN(C)Cc1ccccc1	-	-	-	-	-	0	-
COc1ccc(CNC(=O)c2nc(S(=O)(=O)Cc3ccccc3)ncc2Cl)cc1	0	81.9	0	0	0	0	14.8
Cc1ccccc1OCC(=O)OCC(=O)NCc1ccc2c(c1)OCO2	0	-	0	0	0	0	-
O=[N+]([O-])c1ccc(N2CCCC(C(F)(F)F)C2)c2ccncc12 (centres undefined)	0	32.9	0	0	0	0	0
CC(C)C1C(C#N)=C(N)Oc2n[nH]c(-c3cccs3)c21 (centres undefined)	0	0	0	0	0	0	-
O=C(C[C@H]1CC[C@@H](NS(=O)(=O)c2ccc(F)cc2)[C@H](CO)O1)NC1CCCCC1	-	-	-	-	-	0	-
NS(=O)(=O)c1ccc(N=Nc2ccc(=O)[nH]c2O)cc1	0	73	0	0	0	-	10
Cc1ccccc1N1C(=O)c2ccccc2C1Nc1cccnc1 (centres undefined)	0	33	0	0	0	0	0
COc1ccc(S(=O)(=O)N[C@H]2CC[C@@H](CC(=O)NCc3ccccc3F)O[C@H]2CO)cc1	-	-	-	-	-	0	-
C[C@H]1CN([C@@H](C)CO)C(=O)c2ccccc2-c2ccccc2CO[C@H]1CN(C)C(=O)Nc1cccc(F)c1	-	-	-	-	-	0	-
COc1cc(Cc2nccc3cc(OC)c(OC)cc23)c(S(=O)(=O)O)cc1OC	0	42	0	0	0	-	0
SMILES	Yp Topo-I inh	RecA splice inh	FadD28 FP inh	UGM FP inh	Rv3671c protease	BioA inh	GFP chromo cs
O=C(O)c1ccccc1Nc1cc(Cl)c2nonc2c1[N+](=O)[O-]	0	89.6	0	0	0	0	2.64
Cc1cc(C(c2ccc(O)cc2)c2cc(C)c(O)cc2C)c(C)cc1O	0	33.1	0	0	0	0	0
CCS(=O)(=O)c1ncc(Cl)c(C(=O)Nc2ccc(C)cc2)n1	0	64.5	0	0	0	0	22.7
CC(=O)N1CCN(S(=O)(=O)c2cccc(C(=O)NNC(=O)Cn3ccc(C(F)(F)F)n3)c2)CC1	0	0	0	0	0	-	-
C/C(=N\NC(=O)Cc1cc(=O)[nH][nH]1)c1cccc([N+](=O)[O-])c1	0	88	0	0	0	-	8.8
CSc1nnc(NC(=O)c2nc(S(=O)(=O)Cc3ccccc3F)ncc2Cl)s1	0	76.1	0	0	0	0	22.9
CCOc1ccccc1C1C(C#N)=C(N)Nc2onc(-c3ccccc3)c21 (centres undefined)	0	78	0	0	0	0	16
O=C(Cc1ccccc1F)Nc1nc2ccccc2[nH]1	0	38	0	0	0	-	0
CC(=O)Nc1ccc(NC(=O)c2nc(S(=O)(=O)Cc3ccccc3)ncc2Cl)cc1	0	39.9	0	0	0	0	26.1
CO[C@@H]1CN(C)C(=O)c2cc(NS(C)(=O)=O)ccc2OC[C@H](C)N(CCC(F)(F)F)C[C@H]1C	-	-	-	-	-	0	-
O=C(C[C@@H]1CC[C@@H](NC(=O)CN2CCOCC2)[C@H](CO)O1)NCc1cccc(F)c1	-	-	-	-	-	0	-
CC1CCc2c(sc3nc(C(C)(C)C)nc(N4CCN(C(=O)CCl)CC4)c23)C1 (centres undefined)	0	82.9	0	0	0	0	0.958
O=[N+]([O-])c1c(Nc2ccccn2)cc(Cl)c2nonc12	0	87.1	0	0	0	-	2.11
O=C(O)c1cccc(Nc2ccc([N+](=O)[O-])c3nonc23)c1	0	0	0	0	0	-	-
CC(C)c1nnc(NC(=O)c2nc(S(=O)(=O)Cc3ccccc3F)ncc2Cl)s1	-	83.1	-	0	0	-	13.9
C[C@H](CO)N1C[C@H](C)[C@@H](CN(C)CC2CCCCC2)Oc2c(NS(=O)(=O)c3ccc(Cl)cc3)cccc2C1=O	-	-	-	-	-	0	-
COCCNC(=O)C[C@@H]1C[C@@H]2c3cc(NC(=O)Nc4ccc(F)cc4)ccc3O[C@@H]2[C@H](CO)O1	-	-	-	-	-	0	-
Cc1cccc(S(=O)(=O)N2C[C@@H](O)COC[C@@H]3O[C@@H](CC(=O)NCc4ccc5c(c4)OCO5)CC[C@H]32)c1	-	-	-	-	-	0	-
COc1ccc(S(=O)(=O)Nc2ccc3c(c2)C(=O)N([C@H](C)CO)C[C@@H](C)[C@H](CN(C)C(=O)C2CCCCC2)OCCCC[C@H](C)O3)cc1	-	-	-	-	-	0	-
CN(C)CCCNC(=O)C[C@H]1CC[C@H]2[C@@H](COc3ccc(NC(=O)C4CCC4)cc3C(=O)N2C)O1	-	-	-	-	-	0	-
Cc1[nH]n(-c2ccccc2)c(=O)c1/C=C1\C=NN=C1c1ccccc1	0	82	0	0	0	-	7.4
Cc1ccc2c(c1)c1c(n2CC(O)CNC(C)(C)C)CCCC1 (centres undefined)	0	-	0	-	-	0	-
Cc1oc2c(c1C(=O)NCc1cccnc1)C(=O)c1ccccc1C2=O	-	75	-	0	0	-	0.62
COc1ccccc1/C=C1\SC(=S)N(CCC(=O)Nc2ccc(C(=O)O)c(O)c2)C1=O	0	0	0	0	0	-	-

Screens from PubChem BioAssay.
